Key:
Assay in all cases: log2 ratio of Biotin-Ahx-Ub-VS probe labelling (fragment/DMSO); higher = less target engagement (more negative = stronger competition), active = hit call of the paper (q ≤ 0.05, log2 ratio ≤ -1)
Settings in all cases: compound concentration: 200 uM; treatment time: 3 h
USP34 = USP34 (UniProt Q70CQ2)
In short: (§1)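 Each value is an average log2 ratio of fragment to vehicle, tested by unpaired t-test. The underlying Spectronaut label-free quantities were global-median-normalised, and only proteins with ≥2 unique peptides were included. Triplicate HEK293T lysate samples (495 µg) were exposed to fragment at 200 µM or vehicle for 3 h, then to Biotin-Ahx-Ub-VS at 0.5 µM final for 1 h, before NeutrAvidin enrichment of labelled DUBs, LysC and trypsin digestion, and diaPASEF LC-MS/MS.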

USP36 = target: T1, USP36 (UniProt Q9P275)
T1 sequence (whole entry): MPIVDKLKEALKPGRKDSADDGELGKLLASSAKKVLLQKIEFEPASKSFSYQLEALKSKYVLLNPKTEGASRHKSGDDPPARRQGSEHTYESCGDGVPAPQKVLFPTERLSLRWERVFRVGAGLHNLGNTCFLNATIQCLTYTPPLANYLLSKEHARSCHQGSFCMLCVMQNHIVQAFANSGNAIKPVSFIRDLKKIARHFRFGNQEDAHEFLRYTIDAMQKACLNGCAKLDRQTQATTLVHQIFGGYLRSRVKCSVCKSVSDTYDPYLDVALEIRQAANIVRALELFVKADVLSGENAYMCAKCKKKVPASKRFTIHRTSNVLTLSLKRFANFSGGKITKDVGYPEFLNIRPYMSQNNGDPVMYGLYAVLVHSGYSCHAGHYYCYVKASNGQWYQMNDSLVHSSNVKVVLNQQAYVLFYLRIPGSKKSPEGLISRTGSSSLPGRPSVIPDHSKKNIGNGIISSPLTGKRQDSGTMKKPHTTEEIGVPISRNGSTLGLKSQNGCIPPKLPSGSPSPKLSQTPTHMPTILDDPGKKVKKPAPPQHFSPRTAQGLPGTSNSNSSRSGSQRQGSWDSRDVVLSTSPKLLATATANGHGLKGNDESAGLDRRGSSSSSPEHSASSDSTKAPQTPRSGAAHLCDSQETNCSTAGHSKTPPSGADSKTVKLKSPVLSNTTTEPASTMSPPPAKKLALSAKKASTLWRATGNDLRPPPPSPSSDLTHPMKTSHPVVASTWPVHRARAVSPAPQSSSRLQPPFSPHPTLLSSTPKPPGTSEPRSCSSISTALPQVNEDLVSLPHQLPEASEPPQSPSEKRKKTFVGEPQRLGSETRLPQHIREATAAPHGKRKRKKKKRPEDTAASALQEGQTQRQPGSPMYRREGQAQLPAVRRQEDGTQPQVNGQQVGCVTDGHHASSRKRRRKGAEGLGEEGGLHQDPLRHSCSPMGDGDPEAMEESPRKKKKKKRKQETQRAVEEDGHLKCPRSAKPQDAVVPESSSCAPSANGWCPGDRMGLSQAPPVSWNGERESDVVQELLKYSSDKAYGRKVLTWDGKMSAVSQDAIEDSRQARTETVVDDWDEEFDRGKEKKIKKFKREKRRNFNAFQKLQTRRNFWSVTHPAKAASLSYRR
In short: as §1

USP38 = target: T2, USP38 (UniProt Q8NB14)
T2 sequence (whole entry): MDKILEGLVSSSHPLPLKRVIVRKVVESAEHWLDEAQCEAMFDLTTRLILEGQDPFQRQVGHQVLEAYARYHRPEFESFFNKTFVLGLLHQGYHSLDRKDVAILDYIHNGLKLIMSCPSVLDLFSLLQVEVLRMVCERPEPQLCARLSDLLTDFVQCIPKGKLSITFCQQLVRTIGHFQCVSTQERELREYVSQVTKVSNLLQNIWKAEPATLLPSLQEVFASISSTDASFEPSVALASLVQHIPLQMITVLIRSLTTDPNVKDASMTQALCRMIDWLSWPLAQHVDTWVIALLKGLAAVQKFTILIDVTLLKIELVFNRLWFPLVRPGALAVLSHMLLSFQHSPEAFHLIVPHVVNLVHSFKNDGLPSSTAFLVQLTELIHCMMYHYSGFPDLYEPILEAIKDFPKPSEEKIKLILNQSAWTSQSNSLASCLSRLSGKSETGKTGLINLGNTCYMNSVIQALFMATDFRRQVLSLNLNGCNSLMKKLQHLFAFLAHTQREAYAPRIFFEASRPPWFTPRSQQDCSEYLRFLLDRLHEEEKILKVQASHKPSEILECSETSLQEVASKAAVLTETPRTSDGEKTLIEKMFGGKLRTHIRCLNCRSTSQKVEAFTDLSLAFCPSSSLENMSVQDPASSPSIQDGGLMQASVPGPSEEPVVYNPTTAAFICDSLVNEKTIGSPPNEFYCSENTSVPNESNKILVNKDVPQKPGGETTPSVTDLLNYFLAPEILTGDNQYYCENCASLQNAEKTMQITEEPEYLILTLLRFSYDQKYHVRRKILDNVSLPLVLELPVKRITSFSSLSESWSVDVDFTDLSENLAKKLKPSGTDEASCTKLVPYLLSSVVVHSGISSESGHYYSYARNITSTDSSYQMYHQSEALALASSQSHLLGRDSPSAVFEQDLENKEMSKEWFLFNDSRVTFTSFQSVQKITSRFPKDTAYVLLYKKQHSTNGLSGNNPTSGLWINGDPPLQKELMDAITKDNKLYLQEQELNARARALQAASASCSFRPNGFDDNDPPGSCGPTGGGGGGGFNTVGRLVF
In short: as §1

USP39 = target: T3, USP39 (UniProt Q53GS9)
T3 sequence (whole entry): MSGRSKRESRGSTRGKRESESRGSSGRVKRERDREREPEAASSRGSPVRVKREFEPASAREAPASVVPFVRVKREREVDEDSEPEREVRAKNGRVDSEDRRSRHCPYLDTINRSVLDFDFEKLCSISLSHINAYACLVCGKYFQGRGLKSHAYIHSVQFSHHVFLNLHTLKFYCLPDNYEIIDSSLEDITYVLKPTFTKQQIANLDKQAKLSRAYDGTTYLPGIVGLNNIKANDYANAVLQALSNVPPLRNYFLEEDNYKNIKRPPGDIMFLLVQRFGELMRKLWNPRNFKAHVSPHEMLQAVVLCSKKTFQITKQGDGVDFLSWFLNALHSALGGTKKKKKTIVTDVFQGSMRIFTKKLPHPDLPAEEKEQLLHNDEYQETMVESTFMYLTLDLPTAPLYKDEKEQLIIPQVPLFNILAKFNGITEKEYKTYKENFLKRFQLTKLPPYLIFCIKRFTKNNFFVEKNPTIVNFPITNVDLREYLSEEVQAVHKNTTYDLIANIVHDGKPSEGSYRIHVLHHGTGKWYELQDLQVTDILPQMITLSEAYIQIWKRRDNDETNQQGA
In short: as §1

USP4 = target: T4, USP4 (UniProt Q13107)
T4 sequence (whole entry): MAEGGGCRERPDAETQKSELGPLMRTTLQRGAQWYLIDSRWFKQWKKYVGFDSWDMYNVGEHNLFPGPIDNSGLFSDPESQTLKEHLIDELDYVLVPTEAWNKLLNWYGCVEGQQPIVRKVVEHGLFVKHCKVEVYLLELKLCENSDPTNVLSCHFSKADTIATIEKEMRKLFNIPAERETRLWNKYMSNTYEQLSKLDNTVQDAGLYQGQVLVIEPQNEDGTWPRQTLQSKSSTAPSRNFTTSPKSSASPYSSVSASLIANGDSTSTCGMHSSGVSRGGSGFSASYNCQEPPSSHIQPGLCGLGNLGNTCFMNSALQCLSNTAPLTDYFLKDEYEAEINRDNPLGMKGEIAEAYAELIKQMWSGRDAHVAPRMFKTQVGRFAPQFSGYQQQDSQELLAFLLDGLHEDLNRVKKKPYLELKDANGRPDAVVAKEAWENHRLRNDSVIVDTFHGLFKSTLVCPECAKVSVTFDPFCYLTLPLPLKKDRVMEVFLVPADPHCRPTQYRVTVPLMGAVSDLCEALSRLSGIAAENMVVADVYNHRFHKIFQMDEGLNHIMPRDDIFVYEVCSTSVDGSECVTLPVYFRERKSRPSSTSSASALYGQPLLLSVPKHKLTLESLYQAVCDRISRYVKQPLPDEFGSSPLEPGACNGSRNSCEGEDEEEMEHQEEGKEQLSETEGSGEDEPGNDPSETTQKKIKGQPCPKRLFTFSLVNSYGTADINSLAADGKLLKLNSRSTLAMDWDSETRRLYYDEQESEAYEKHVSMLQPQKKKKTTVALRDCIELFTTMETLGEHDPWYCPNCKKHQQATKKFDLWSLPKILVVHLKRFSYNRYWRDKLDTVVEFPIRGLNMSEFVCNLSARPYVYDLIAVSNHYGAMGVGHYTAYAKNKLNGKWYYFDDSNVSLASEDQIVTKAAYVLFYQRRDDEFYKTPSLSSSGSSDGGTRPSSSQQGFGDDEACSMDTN
In short: as §1

Measured: log2 ratio of Biotin-Ahx-Ub-VS probe labelling

USP34, sequence (Q70CQ2 whole entry, the tested form may be a part): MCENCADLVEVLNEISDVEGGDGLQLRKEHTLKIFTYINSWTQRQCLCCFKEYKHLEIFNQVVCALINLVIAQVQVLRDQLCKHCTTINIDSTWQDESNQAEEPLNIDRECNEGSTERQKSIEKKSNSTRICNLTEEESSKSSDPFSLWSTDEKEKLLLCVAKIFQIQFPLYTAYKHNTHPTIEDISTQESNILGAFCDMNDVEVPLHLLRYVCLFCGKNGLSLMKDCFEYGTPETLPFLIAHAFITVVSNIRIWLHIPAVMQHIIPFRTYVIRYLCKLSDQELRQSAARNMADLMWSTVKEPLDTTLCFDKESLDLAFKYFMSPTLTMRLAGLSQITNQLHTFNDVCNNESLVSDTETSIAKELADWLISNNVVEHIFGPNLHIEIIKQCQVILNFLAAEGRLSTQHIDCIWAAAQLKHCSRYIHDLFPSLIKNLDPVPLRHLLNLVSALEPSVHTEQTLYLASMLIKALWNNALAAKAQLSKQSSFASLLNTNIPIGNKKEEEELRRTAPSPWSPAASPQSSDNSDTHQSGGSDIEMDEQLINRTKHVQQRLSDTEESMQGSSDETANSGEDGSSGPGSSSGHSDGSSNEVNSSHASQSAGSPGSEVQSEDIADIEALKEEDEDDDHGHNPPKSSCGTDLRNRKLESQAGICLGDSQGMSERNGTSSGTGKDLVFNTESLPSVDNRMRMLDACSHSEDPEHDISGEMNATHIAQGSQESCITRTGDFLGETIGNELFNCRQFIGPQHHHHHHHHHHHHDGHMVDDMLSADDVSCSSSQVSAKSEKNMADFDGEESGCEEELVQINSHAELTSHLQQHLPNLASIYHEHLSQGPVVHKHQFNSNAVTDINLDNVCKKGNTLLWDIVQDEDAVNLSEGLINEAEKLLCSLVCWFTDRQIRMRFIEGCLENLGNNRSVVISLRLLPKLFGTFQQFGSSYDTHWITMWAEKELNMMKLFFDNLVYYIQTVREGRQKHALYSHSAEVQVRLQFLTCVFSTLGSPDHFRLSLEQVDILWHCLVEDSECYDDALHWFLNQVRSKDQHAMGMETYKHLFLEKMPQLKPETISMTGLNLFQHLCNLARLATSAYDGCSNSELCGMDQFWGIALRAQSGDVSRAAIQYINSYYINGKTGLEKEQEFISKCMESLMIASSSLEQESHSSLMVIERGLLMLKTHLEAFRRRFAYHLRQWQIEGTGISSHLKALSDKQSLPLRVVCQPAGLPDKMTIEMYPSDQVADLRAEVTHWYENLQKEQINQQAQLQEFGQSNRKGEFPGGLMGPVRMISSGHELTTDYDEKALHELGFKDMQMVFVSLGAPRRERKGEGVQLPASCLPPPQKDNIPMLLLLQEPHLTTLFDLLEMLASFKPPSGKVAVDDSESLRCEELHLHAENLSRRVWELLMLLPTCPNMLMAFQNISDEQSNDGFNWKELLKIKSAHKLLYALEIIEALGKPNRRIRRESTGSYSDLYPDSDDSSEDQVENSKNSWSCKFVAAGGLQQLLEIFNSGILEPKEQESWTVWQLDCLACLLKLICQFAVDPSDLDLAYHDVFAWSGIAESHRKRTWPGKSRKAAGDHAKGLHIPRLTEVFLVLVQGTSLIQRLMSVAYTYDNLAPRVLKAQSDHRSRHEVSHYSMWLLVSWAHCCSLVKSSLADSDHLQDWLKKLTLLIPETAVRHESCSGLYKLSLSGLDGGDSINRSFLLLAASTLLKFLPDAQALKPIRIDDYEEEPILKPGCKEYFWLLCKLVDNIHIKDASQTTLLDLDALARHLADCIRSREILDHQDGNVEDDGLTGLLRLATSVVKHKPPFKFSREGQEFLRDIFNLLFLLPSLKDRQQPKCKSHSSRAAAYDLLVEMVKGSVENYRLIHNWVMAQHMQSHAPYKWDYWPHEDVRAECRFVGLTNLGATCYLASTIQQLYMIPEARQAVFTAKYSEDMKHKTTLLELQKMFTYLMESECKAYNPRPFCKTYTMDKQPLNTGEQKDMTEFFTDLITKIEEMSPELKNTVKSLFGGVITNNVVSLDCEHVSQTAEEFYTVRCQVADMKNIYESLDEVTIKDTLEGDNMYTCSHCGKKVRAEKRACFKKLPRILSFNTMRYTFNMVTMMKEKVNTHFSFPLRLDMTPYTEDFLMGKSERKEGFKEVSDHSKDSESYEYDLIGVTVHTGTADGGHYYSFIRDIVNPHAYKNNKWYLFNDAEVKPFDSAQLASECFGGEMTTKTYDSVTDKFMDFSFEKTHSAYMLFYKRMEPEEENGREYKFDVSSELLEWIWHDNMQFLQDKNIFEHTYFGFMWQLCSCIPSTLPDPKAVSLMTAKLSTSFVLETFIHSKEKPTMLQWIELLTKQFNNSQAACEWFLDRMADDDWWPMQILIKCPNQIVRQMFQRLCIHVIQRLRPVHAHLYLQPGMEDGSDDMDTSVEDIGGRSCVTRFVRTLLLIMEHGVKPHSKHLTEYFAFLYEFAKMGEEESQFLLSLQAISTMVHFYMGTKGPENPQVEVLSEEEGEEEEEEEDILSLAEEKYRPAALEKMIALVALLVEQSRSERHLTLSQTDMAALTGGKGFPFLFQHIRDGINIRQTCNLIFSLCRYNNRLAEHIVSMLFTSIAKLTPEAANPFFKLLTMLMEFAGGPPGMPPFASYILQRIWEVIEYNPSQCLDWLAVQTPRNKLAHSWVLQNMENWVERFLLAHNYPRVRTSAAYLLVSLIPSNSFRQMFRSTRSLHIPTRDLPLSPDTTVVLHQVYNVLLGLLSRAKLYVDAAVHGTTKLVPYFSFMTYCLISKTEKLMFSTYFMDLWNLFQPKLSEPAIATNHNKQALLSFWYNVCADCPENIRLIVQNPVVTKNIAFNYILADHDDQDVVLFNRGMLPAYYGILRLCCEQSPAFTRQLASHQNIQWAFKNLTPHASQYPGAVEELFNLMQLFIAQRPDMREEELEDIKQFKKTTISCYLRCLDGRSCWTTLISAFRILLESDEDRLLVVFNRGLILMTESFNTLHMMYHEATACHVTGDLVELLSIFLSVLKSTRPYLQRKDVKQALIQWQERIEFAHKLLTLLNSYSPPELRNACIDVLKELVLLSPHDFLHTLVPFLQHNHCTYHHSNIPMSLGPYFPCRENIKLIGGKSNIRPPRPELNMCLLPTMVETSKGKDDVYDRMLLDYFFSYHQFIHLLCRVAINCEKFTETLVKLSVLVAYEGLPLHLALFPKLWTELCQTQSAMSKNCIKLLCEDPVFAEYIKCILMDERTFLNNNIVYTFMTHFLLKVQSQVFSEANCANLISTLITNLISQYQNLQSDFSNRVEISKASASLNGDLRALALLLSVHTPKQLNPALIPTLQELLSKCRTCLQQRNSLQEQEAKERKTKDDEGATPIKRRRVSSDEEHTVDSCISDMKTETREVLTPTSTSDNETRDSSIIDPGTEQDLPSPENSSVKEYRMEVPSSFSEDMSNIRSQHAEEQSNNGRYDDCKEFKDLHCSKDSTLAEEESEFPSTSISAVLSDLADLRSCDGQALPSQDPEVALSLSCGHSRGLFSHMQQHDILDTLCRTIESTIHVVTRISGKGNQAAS

O=C(CCl)N1CCC(=C(F)CO)C1
inactive: USP34 0.0842 | USP36 -0.125 | USP38 0.0909 | USP39 0.212 | USP4 0.218
